Screening data: PubChem BioAssay, National Center for Advancing Translational Sciences (NCATS)
Rows were chosen to be rich in hits. Some 3.8% of all compounds tested hit in one or more screens of this group.
TGFb inhibitor: TGF-b pathway inhibition | HepG2 CAGA-GFP TGF-b/SMAD3 reporter, GFP fluorescence, 18 h; TGF-beta stimulated, 500 pg/mL final | Potency, µM (top dose mostly 46.1 µM), for inactives: top-dose activity, negative = inhibition, most hits filed as inhibitors | 410,000 compounds, 1.2% hits; further: on the % scale 0 is the no-effect control and ±100 the full control effect; nearly all actives have a fitted effect of over 65% in size
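Cell-based qHTS in HEPG2 carrying a CAGA-GFP Smad reporter; compounds added before 500 pg/mL final TGF-beta, 18 h incubation at 37 degrees C, GFP fluorescence quantified per cell by imaging cytometry.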
A549 viability: counter-screen for Nrf2 inhibitors: cytotoxicity in A549 cells. 390,000 compounds, 0.16% hits. Potency, µM (top dose mostly 46 µM), for inactives: top-dose activity change, negative = cytotoxicity, most hits filed as inhibitors. A549 ARE-Fluc cells, CellTiter-Fluor viability, 18-24 h; further: on the % scale 0 is the no-effect control and ±100 the full control effect
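A549 ARE-Fluc cells in 5% FBS OPTI-MEM, 5000 cells/well, rested 2 h then exposed to compounds in concentration-response for 18-24 h at 37 °C. Viability by CellTiter-Fluor fluorescence (Ex 405/Em 525) after 30 min; luciferase luminescence (BugLite, 15 min, RT) read afterwards.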
Nrf2 inh: inhibitors of Nrf2 signaling; AID 504444; Potency, µM (highest dose often 46 µM), inactives show at the top dose activity change, negative = inhibition, hits mostly inhibitors; A549 ARE-Fluc reporter, luciferase luminescence, 18-24 h; 360,000 compounds, 2.1% hits; further: on the % scale 0 is the no-effect control and ±100 the full control effect; nearly all actives have a fitted effect of over 60% in size
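Reporter: ARE-Fluc in A549. Exposure: 18-24 h, 37 °C, 5% CO2, 5% FBS OPTI-MEM. Readouts: fluorescent cytotoxicity (CellTiter-Fluor), then luminescent Nrf2 signal after BugLite.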
ATXN2 expr inh: reduces ATXN2 reporter expression in HEK-293 cells | Potency, µM (highest dose often 57 µM), inactives show at the highest dose activity change, negative = inhibition, usual class: inhibitors | 360,000 compounds, 0.72% hits | HEK-293 ATXN2-luciferase reporter, luminescence, 24 h | AID 1745845; further: on the % scale 0 is the no-effect control and ±100 the full control effect; nearly all actives have a fitted effect of over 55% in size
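ATXN2-luciferase reporter cells (luciferase flanked by upstream and downstream ATXN2 gene portions) were treated 24 h at 37 °C with compounds at up to 57 uM. SteadyGlo luminescence gave expression; GF-AFC fluorescence gave viability.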
HepG2 viability: counter-screen for TGF-b inhibitors: cytotoxicity in HepG2 cells. HepG2 CAGA-GFP viability, ATP luminescence, 18 h. Potency, µM (doses to about 46.1 µM), for the others: at the top dose activity change, negative = cytotoxicity, most hits filed as cytotoxic. 410,000 compounds, 0.76% hits
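CellTiter-Glo luminescence gave cytotoxicity after 18 hours at 37 degrees C. The cells were HepG2 CAGA-GFP in 1% FBS DMEM, stimulated with 500 pg/mL TGF-beta after compound addition. %Activity was normalised to no-cell wells (complete cell-killing) and DMSO (no toxicity), and curves were fitted and classified.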
ATXN viability: reduces viability in counter-screen for ATXN expression inhibitors; AID 651635; Potency, µM (series often up to 56.7 µM), hits mostly cytotoxic; 400,000 compounds, 0.49% hits; S2 cells (HEK-293 line with an ATXN2-luciferase reporter) viability, CellTiter-Fluor protease fluorescence, 24 h; further: nearly all actives have a fitted effect of over 40% in size
* marks the source's active call; other numbers are inactive results; i = inactive; ? = inconclusive; . = no result shown; [ ] = remark or other dose. The call rests on the fitted dose curve; in most records, active means well fitted curve in the direction sought with a large enough effect; inconclusive means small, poorly fitted or top-dose-only effect, or another doubt; inactive means no such curve, though single readings can be large; an effect the other way counts as inactive or inconclusive. Potency means the concentration at half of the fitted maximal effect.

SMILES	TGFb inhibitor	A549 viability	Nrf2 inh	ATXN2 expr inh	HepG2 viability	ATXN viability
CCCCOC(=O)CSC1=C(C#N)C(c2ccccc2OCC)C(C#N)C(=O)N1 (stereo not given)	-48.3%	?	10.3µM*	6.1%	-12.2%	i
O=C(Nc1ccc(N2CCN(Cc3ccccc3F)CC2)cc1)c1ccc([N+](=O)[O-])o1	?	16.4µM*	23.1µM*	-4.5%	-47.2%	i
COc1ccc(NC(=O)c2ccco2)cc1NC(=O)c1ccco1	-4.5%	-10.3%	13.4%	51.8%	8.5%	i
COc1ccc(N2CCN(CCCNC(=O)CN3C(=O)COc4ccccc43)CC2)cc1	-0.6%	14.5%	2.7%	-2.9%	-5.7%	i
CN1c2ccccc2C(C)(C)C12C=Nc1c(cc(N3CCOCC3)c3ccccc13)O2 (stereo not given)	?	16.2%	-23.0%	-15.3%	-16.1%	.
COc1ccc(CNCc2ccc(C)cc2)c(OC)c1	-24.7%	12.0%	0.6%	-18.7%	4.3%	i
COc1ccc(C(=O)N2CCCc3ccccc32)cc1Br	2.1%	-4.0%	1.2%	-4.7%	-4.3%	0.224µM*
C=CC[C@H](CC(=O)N(CCO)Cc1ccccc1)C(=O)N[C@H](COC(=O)[C@@H](CC=C)CC(=O)OC(C)(C)C)Cc1c[nH]c2ccccc12	?	?	?	22.4µM*	-20.2%	12.6µM*
Cc1c(CCNC(=O)c2ccc(Br)o2)sc2nc(-c3ccc(F)cc3)nn12	?	-21.2%	.	.	-41.1%	.
Cc1ccc(S(=O)(=O)N2CCCC2CNC(=O)c2ccc(F)c(F)c2)cc1 (stereo not given)	7.0%	-4.0%	3.8%	-16.0%	-24.7%	i
CCOC(=O)c1ccc(N2C(=O)c3n[nH]c(-c4ccco4)c3C2c2cccc(OC)c2)cc1 (stereo not given)	4.47µM*	-28.5%	?	?	-72.7%	?
OC(C#Cc1ccccn1)c1cccs1 (stereo not given)	15.8µM*	3.9%	4.1%	?	10µM*	?
O=C(Nc1cccc(S(=O)(=O)N2CCCCCC2)c1)c1cc(=O)c2ccccc2o1	?	-13.7%	18.4µM*	-28.9%	-22.6%	i
CCN1CCN(c2ccc(Nc3ccnc4ccccc34)cc2)CC1	?	6.51µM*	11.9%	?	-24.0%	i
CCO[C@H]1OC(C(N)=O)=C[C@@H](C2CC2)[C@@H]1CCCO	6.6%	-0.4%	-10.1%	6.4%	5.1%	i
CCOc1ccc(C(=O)Nc2cnn(Cc3ccc(Cl)c(Cl)c3)c2)cc1	15.5%	?	23.1µM*	?	-28.9%	i
COC(=O)C(Nc1ccccc1Cl)(c1cc(C)c(O)c(C)c1)C(F)(F)F (stereo not given)	10µM*	-13.4%	?	?	15.8µM*	i
CCCc1nc2ccc(NC(=O)c3cccs3)cc2c(=O)n1Cc1ccc(Cl)cc1	-23.0%	-3.6%	?	.	-0.3%	?
O=C(NC(=S)Nc1ccc(N2CCCCC2)c(Cl)c1)c1ccc2c(c1)OCCO2	-15.5%	-7.5%	9.2µM*	?	-25.9%	?
Oc1ccc(/C=N/Nc2nc(-c3ccc(Cl)cc3)cc(C(F)(F)F)n2)cc1	?	?	16.4µM*	?	-100.4%	?
COc1cccc(C(C(=O)NCc2ccccc2)N(C(=O)c2csnn2)C2CC2)c1 (stereo not given)	2.4%	0.0%	11.3%	4.3%	6.7%	i
CCOc1ccc(CCNC(=O)c2nc(-c3cccc(F)c3)n3c2CCCCC3)cc1OCC	?	?	20.6µM*	.	-25.9%	.
O=C(Nc1ccccc1Cl)c1ccc2c(=O)n3c(nc2c1)CCC3	11.0%	2.2%	?	-21.8%	6.7%	?
CC(=O)C(=Cc1ccc(Cl)cc1)C(=O)c1ccccc1	?	.	.	?	-64.0%	28.2µM*
CC(C)CC(COCc1ccc(C(F)(F)F)cc1)N1CCN(C(=O)c2ccc(C(F)(F)F)cc2)CCC1=O (stereo not given)	?	?	23.1µM*	?	-51.6%	?
SMILES	TGFb inhibitor	A549 viability	Nrf2 inh	ATXN2 expr inh	HepG2 viability	ATXN viability
CCCN(CCC)CCNC(=O)c1cc(-c2ccc(Br)s2)nc2ccccc12	0.3%	-9.4%	7.3%	0.0%	-21.2%	31.6µM*
COc1cccc(-c2nc(CS(=O)(=O)CC(=O)NC3CCCC3)c(C)o2)c1	-20.6%	-11.6%	20.6µM*	-23.7%	-10.0%	i
CCOC(=O)C1CCCN(S(=O)(=O)c2ccc3c(c2)CCN3C(=O)CC)C1 (stereo not given)	?	-0.4%	9.2µM*	-8.8%	-22.7%	i
Cc1ccc2onc(CNC(=O)Nc3cc(F)ccc3F)c2c1	-29.7%	11.0%	?	-4.7%	-7.3%	i
CC(=O)N1CCc2cc(S(=O)(=O)NCCC(=O)N3CCc4ccccc4C3)ccc21	-7.3%	-15.8%	13µM*	-9.3%	-8.3%	i
O=C(Nc1cccc(F)c1)c1cc(S(=O)(=O)NCCC2=CCCCC2)ccc1F	?	-5.3%	?	-35.6%	14.1µM*	?
O=C(c1ccc(N2CCCC2=O)cc1)N1CCN(c2ccc(Cl)cc2)CC1	?	-8.7%	18.4µM*	0.0%	2.7%	i
COc1cc(C)c(Sc2cnc(NC(=O)c3ccc(CNC(C)C(C)(C)C)cc3)s2)cc1C(=O)N1CCN(C(C)=O)CC1 (stereo not given)	.	.	.	8.63µM*	.	.
Cc1ccc(N=c2ssnc2Cl)cc1	?	8.0%	?	-16.3%	-43.6%	i
COc1ccc(-c2csc3ncnc(Sc4nnnn4C)c23)cc1	17.8µM*	-2.9%	-10.3%	20µM*	-68.9%	?
CN1CCN(C(=O)c2cc(COc3ccc(F)cc3Cl)on2)CC1c1ccccc1 (stereo not given)	?	?	13µM*	-27.8%	-1.9%	i
CCOC(=O)c1ccc(N2C(=O)c3n[nH]c(-c4cccs4)c3C2c2cccc(F)c2)cc1 (stereo not given)	?	-2.2%	?	.	-95.6%	.
CCCOc1ccc2cc(-c3ccccn3)c(=O)oc2c1	-18.3%	8.5%	?	3.55µM*	-60.8%	i
CN[C@@H](C)C(=O)NC[C@H]1O[C@@H](n2cnc3c(N)ncnc32)[C@H](O)[C@@H]1O	16.6%	-5.5%	-5.1%	-2.4%	-3.4%	i
CCOC(=O)Nc1cccc(OCC(=O)Nc2ccc(OC)cc2OC)c1	-6.1%	?	14.6µM*	-4.9%	-0.3%	i
